Experimental data published in the supplement of paper PMC6555819.

Columns and labels:
Test in all cases: PBM binding z-score (relative to random genomic background probes); higher = stronger binding; sequences stand for … in GC…GCGATTGACAGCGTAGAATGAAGG
[1] = test system: FXR:RXRa (NR concentration 270 nM, RXRa partner concentration 90 nM)
Procedure, shortened: (§1)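 Binding z-scores take random background probes as their reference. They come from custom Agilent 4×180K protein-binding microarrays incubated 1 h with ligand-free nuclear receptor dimers, with antibodies against each partner (one per run) detecting binding. Scanned fluorescence was regression-normalized.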

[2] = test system: LXRa:RXRa (NR concentration 270 nM, RXRa partner concentration 90 nM)
Procedure, shortened: as §1

[3] = test system: LXRa homodimer (NR concentration 270 nM)
Procedure, shortened: as §1

[4] = test system: LXRb:RXRa (NR concentration 270 nM, RXRa partner concentration 90 nM)
Procedure, shortened: as §1

[5] = test system: LXRb homodimer (NR concentration 270 nM)
Procedure, shortened: as §1

[6] = test system: PPARa:RXRa (NR concentration 270 nM, RXRa partner concentration 90 nM)
Procedure, shortened: as §1

[7] = test system: PPARg:RXRa (NR concentration 180 nM, RXRa partner concentration 90 nM)
Procedure, shortened: as §1

[8] = test system: PPARg:RXRa 270nM:90nM, anti-RXR (NR concentration 270 nM, RXRa partner concentration 90 nM)
Procedure, shortened: as §1

[9] = test system: PPARg:RXRa 30nM:10nM, anti-RXR (NR concentration 30 nM, RXRa partner concentration 10 nM)
Procedure, shortened: as §1

[10] = test system: PPARg:RXRa 90nM:30nM, anti-RXR (NR concentration 90 nM, RXRa partner concentration 30 nM)
Procedure, shortened: as §1

[11] = test system: PPARg:RXRa DBDmut IVT, anti-RXR (DBD mutation: RXRa K156A/R161A, NR concentration 270 nM, RXRa partner concentration 90 nM)
Procedure, shortened: as §1

[12] = test system: PPARg:RXRa IVT, anti-PPARg (NR concentration 270 nM, RXRa partner concentration 90 nM)
Procedure, shortened: as §1

[13] = test system: PPARg DBDmut:RXRa IVT, anti-PPARg (DBD mutation: PPARg1 K132A/R137A, NR concentration 270 nM, RXRa partner concentration 90 nM)
Procedure, shortened: as §1

[14] = test system: PPARg DBDmut IVT, anti-PPARg (DBD mutation: PPARg1 K132A/R137A, NR concentration 270 nM)
Procedure, shortened: as §1

[15] = test system: PPARg homodimer (NR concentration 180 nM)
Procedure, shortened: as §1

[16] = test system: PXR:RXRa (NR concentration 270 nM, RXRa partner concentration 90 nM)
Procedure, shortened: as §1

[17] = test system: PXR homodimer (NR concentration 270 nM)
Procedure, shortened: as §1

[18] = test system: RARa:RXR (NR concentration 270 nM, RXRa partner concentration 90 nM)
Procedure, shortened: as §1

[19] = test system: RARa homodimer (NR concentration 270 nM)
Procedure, shortened: as §1

[20] = test system: RARb:RXRa (NR concentration 270 nM, RXRa partner concentration 90 nM)
Procedure, shortened: as §1

| Sequence | PBM binding z-score [1] | PBM binding z-score [2] | PBM binding z-score [3] | PBM binding z-score [4] | PBM binding z-score [5] | PBM binding z-score [6] | PBM binding z-score [7] | PBM binding z-score [8] | PBM binding z-score [9] | PBM binding z-score [10] | PBM binding z-score [11] | PBM binding z-score [12] | PBM binding z-score [13] | PBM binding z-score [14] | PBM binding z-score [15] | PBM binding z-score [16] | PBM binding z-score [17] | PBM binding z-score [18] | PBM binding z-score [19] | PBM binding z-score [20] |
| --- | --- | --- | --- | --- | --- | --- | --- | --- | --- | --- | --- | --- | --- | --- | --- | --- | --- | --- | --- | --- |
| CGTCCAACGTCATAGGAGGTCAGTGAAGACAGAT | 1.79 | 2.71 | 0.999 | 1.63 | -0.234 | 2.09 | 0.683 | 0.77 | 0.184 | 0.231 | 0.0965 | 1.08 | 0.0644 | -0.0605 | 1.13 | 2.24 | 0.731 | 1.79 | 0.648 | 2.14 |
| TATACAGGGTCAAAGGCCAGAGCACGAATGTCGA | 6.57 | 6.15 | 1.83 | 4.68 | 2.53 | 5.83 | 7.89 | 7.51 | 5.16 | 7.77 | 2.75 | 4.99 | 1.39 | 1.27 | 1.83 | 4.17 | 0.0861 | 5.31 | 0.94 | 4.36 |
| CGAACGAGGACATGAGTTGATAGCAAATGCCGAT | 0.0885 | -0.189 | -0.104 | -0.698 | -0.657 | -0.417 | 0.982 | 0.127 | 0.435 | 0.242 | 0.314 | 0.0195 | 0.334 | -0.107 | 0.0836 | -0.249 | 0.0683 | -0.232 | 0.565 | 0.496 |
| TAGCCTAGGTCATTGGGCCAGAATAGTACGCATC | 4.53 | 3.53 | 0.524 | 2.31 | 0.302 | 4.07 | 3.79 | 3.88 | 1.11 | 2.46 | 2.63 | 3.68 | -0.385 | -0.0458 | 1.41 | 1.51 | -0.537 | 2.26 | 0.079 | 3.53 |
| CGATCGAGGGCATGAGTTGATAGCAAATGCCGAT | 0.233 | -0.0163 | -0.798 | -0.0334 | -1.04 | 1.22 | 1.17 | 1.29 | -0.0363 | 0.755 | 2.46 | 1.93 | -0.505 | -0.163 | 0.296 | 0.228 | -0.306 | 0.106 | -0.984 | 1.94 |
| CGTCCTAGGTCATAGGAGGTCAGTGAAGACAGAT | 5.53 | 6.34 | 3.87 | 5.18 | 0.0467 | 4.91 | 3.72 | 4.05 | 1.4 | 3.09 | 3.43 | 4.34 | -0.339 | -0.4 | 2.53 | 6.01 | 1.28 | 4.21 | 1.08 | 4.6 |
| TCTGCTAGGTCAACGATGGTCAGCTAGTCTGCTA | 3.29 | 2.53 | -0.369 | 1.39 | -0.445 | 3.44 | 2.46 | 2.9 | 1.75 | 2.53 | 3.64 | 4.26 | -0.411 | -0.961 | 0.415 | 1.42 | -1.07 | 2.26 | -1.08 | 4.06 |
| GCATATTGGTAATACAAGGTGAAAGTCCGATTGT | 0.142 | -0.00547 | 0.127 | 0.0375 | -0.19 | 0.519 | 0.364 | 0.443 | 0.33 | 0.00917 | 0.078 | 0.938 | 1.13 | 0.842 | 0.326 | 0.0953 | 0.0473 | 0.645 | -0.0157 | 0.266 |
| TCTTGCAGATCAAGCAGGTTAAGAAAGCCTGAGT | -0.529 | 0.00259 | -0.304 | 0.157 | -0.667 | 0.293 | -0.508 | 0.302 | 1.76 | 1.14 | 0.549 | -0.312 | -0.516 | -0.801 | -0.945 | 0.199 | -0.285 | 0.324 | -1.11 | -0.136 |
| ATATGTAGGTTACATCCGGGTCATTCATGCTATG | 2.21 | 4.15 | 1.59 | 3.05 | 0.928 | 4.55 | 6.16 | 5.07 | 2.55 | 4.45 | 7.49 | 7.53 | 5.06 | 3.54 | 3.61 | 3.79 | 1.66 | 3.83 | 1.2 | 2.23 |
| CGTCCAAGGTCAACGGTCAGTGAAGAGATGACGG | 7.38 | 5.09 | 1.45 | 4.23 | 0.938 | 6.03 | 6.01 | 5.78 | 2.86 | 4.85 | 3.45 | 4.39 | 0.975 | 0.233 | 2.65 | 4.02 | 0.701 | 4.66 | 0.466 | 5.55 |
| CGAACTAGGTTATTGACAGGACAGTGAATAGTAA | 0.276 | 0.886 | 0.37 | 0.406 | -0.0993 | 2.09 | 2.41 | 2.12 | 0.574 | 1.47 | 5.85 | 5.11 | 0.805 | 0.514 | 0.855 | 0.198 | 0.237 | 0.554 | 0.372 | 0.837 |
| TCTAGTTGGACAAAGGTCACACACTCGAAATGCG | 5.55 | 5.75 | 3.58 | 5.38 | 1.83 | 6.21 | 9.82 | 8.72 | 9.32 | 9.4 | 2.65 | 5.02 | 0.884 | 1.01 | 4.09 | 5.7 | 1.81 | 6.59 | 2.98 | 5.11 |
| ATCTCTAGGAAAAGATAGTTCAGTGAATGCAAAT | 0.351 | 0.417 | 0.457 | 0.247 | 0.273 | -0.0453 | 0.305 | -0.0709 | 0.0801 | -0.0493 | -0.409 | -0.0598 | 0.523 | 0.248 | -0.459 | 0.432 | 0.918 | -0.0188 | 1.07 | 0.49 |
| TAGCCTAGGTCAGATCGGGCCCGTATACGCTATA | 1.58 | 1.2 | -0.271 | 0.916 | -0.19 | 1.67 | 0.67 | 0.657 | -0.472 | 0.0407 | 0.295 | 1.06 | -0.496 | -0.614 | -0.129 | 0.189 | -0.808 | 1.16 | -0.649 | 3.02 |
| TAACCTAGGTCATGCGGGCCAGTATAGTGTCGGC | 4.19 | 4.46 | 1.83 | 2.55 | -0.0591 | 4.09 | 4.16 | 3.58 | 1.11 | 2.56 | 3.49 | 4.46 | 0.354 | 0.297 | 1.08 | 1.84 | -0.126 | 2.5 | 0.00748 | 3.89 |
| CCAACTAGGTCACCGGAAGGTCAAAGTCCGCATG | 6.49 | 5.96 | 5.35 | 5.35 | 1.43 | 5.81 | 9.14 | 7.51 | 5.79 | 6.94 | 8.42 | 8.36 | 0.902 | 1.2 | 9.32 | 6.17 | 2.46 | 7.7 | 4.05 | 5.15 |
